Shown is part of a subset that was picked to be rich in hits.
Methyltransferases – Primary Screen for Target Class Profiling of Small Molecule Inhibitors of Methyltransferases; purified enzyme, MTase-Glo SAH luminescence; stronger effect = lower value; calls only at 40 µM; 25,000 tested, 3.9% active; AID 1745853, 2022; call rule not given here
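Each enzyme was reacted with SAM and its substrate, with compounds tested once at 40 uM; SAH formed was read by MTase-Glo luminescence.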
MTase-Glo ctr – detection enzyme interference, methyltransferase counter-screen; shares compounds with Methyltransferases; MTase-Glo coupled enzymes, SAH conversion luminescence, no MTase; Potency, µM (top dose mostly 57.3 µM), hits mostly inhibitors; 180 tested, 6% active; active = well fitted inhibition curve with a large enough effect
Each line names hits and unclear results; the compound was inactive in the other large screens (follow-up assays come after a bar, where shown); ! = not confirmed by another sample.

CC(C)(C[C@@](O)(Cc1cc2ccncc2[nH]1)C(F)(F)F)c1cc(F)ccc1O	Methyltransferases active
Cc1cc2[nH]c(=O)[nH]c2cc1S(=O)(=O)N1CCCCC1	none
CC1CCCN(C(=O)Cn2c(=O)oc3cc(S(=O)(=O)NCc4ccccc4)ccc32)C1 (configuration not stated)	none
CN(C)CCCC1(c2ccc(F)cc2)OCc2cc(C#N)ccc21 (configuration not stated)	Methyltransferases active!
CC1(C)CC[C@]2(C(=O)O)CC[C@]3(C)C(=CCC4[C@@]5(C)C[C@@H](O)[C@H](O)[C@@](C)(CO)C5CC[C@]43C)C2C1 (some centres not stated)	none
CCN1C(=O)c2c(C(=O)NCCc3ccco3)ncn2CC1(C)C(=O)NC1CCCC1 (configuration not stated)	none
COC(=O)c1ccc([C@@H]2Nc3c(Cl)cccc3[C@@H]3C=CC[C@@H]32)cc1	none
CCOC(=O)c1cc2n(n1)CC(C)(C(=O)NC1CCCCCC1)N(Cc1ccccc1OCC)C2=O (configuration not stated)	none
N#Cc1cnc(N2CC3CCC(C2)N3CC(F)(F)F)s1	Methyltransferases active | MTase-Glo ctr inactive
CC(=O)c1ccc(O[C@@H]2O[C@H](CO[C@@H]3OC[C@@H](O)[C@H](O)[C@H]3O)[C@@H](O)[C@H](O)[C@H]2O)cc1	none
CCCN1C(=O)c2c(C(=O)NCc3cccc(C)c3)ncn2CC1(C)C(=O)NCc1ccc(OC)cc1 (configuration not stated)	none
Cn1nc(C2CCCNC2)c2c(C(=O)NC3CC3)cc(C3CC3)nc21 (configuration not stated)	none
COc1ccc(NC(=O)COc2ccc(NC(=O)C3CC3)cn2)cc1	none
COc1ccc2[nH]c(CNc3cc(C4CC(N)C4)nc(C)n3)cc2c1 (configuration not stated)	Methyltransferases active | MTase-Glo ctr inactive
Cc1ccc2nc(CN(C)C(=O)C3CCC(=O)N(C4CCCCCC4)C3)[nH]c2c1 (configuration not stated)	Methyltransferases active | MTase-Glo ctr inactive
COC(=O)c1ncn2c1C(=O)N(Cc1ccc(OC)cc1OC)C(C)(C(=O)NC1CCCC1)C2 (configuration not stated)	none
O=C(CCc1nnc2n(Cc3ccccc3)c(=O)c3ccccc3n12)NCCc1ccc(Cl)cc1	none
CCc1cc2c(cc3n2CC(C)(C(=O)NC2CCCCC2)N(c2ccc(OC)c(OC)c2)C3=O)s1 (configuration not stated)	none
Cc1ccc(CCNC(=O)c2cc3n(n2)CC(C)(C(=O)NC2CCCCC2)N(C)C3=O)cc1 (configuration not stated)	none
COc1c2cc(c(O[C@@H]3O[C@H](CO)[C@@H](O)[C@H](O)[C@H]3O)c1OC)CCCCC(O)CCc1ccc(O)c-2c1 (some centres not stated)	Methyltransferases active
O=C(O)CCc1ccc(NCc2cccc3c2CCCN3CCOc2ccccc2)cc1F	Methyltransferases active
COc1ccc2c(c1)CCC1C2CC[C@@]2(C)C1CC[C@@H]2NCCCCCCN1C(=O)CCC1=O (some centres not stated)	none
CN1C(=O)C(c2ccccc2)CC12CCN(c1ccnc(N)n1)CC2 (configuration not stated)	Methyltransferases active | MTase-Glo ctr inactive
Cc1ccc(Cl)cc1N1CCN(S(=O)(=O)c2cc3c(cc2C)n(C)c(=O)n3C)CC1	none
Cc1noc(C)c1-c1nccc2c(=O)cc(-c3ccccn3)oc12	none
COCCNC(=O)CCc1nnc2n(Cc3ccc(Cl)cc3)c(=O)c3ccccc3n12	none
CC1(C(=O)NC2CCCCCCC2)Cn2c(cc3occc32)C(=O)N1Cc1ccccc1F (configuration not stated)	none
Cc1cccc(N2C(=O)c3cc4occc4n3CC2(C)C(=O)NC2CCCCC2)c1C (configuration not stated)	none
CCN1CCN(Cc2cc3ccc(C)cc3nc2-c2ccc(OC)c(OC)c2)CC1	none
COc1ccc(N2C(=O)c3cc4ccc(OC)cc4n3CC2(C)C(=O)NC2CCCCC2)cc1 (configuration not stated)	none
C=CC1C(O[C@@H]2O[C@H](CO)[C@@H](O)[C@H](O)[C@H]2O)OC=C(C(=O)OC)C1Cc1nccc2c1[nH]c1ccccc12 (some centres not stated)	none
CC1(C(=O)NC2CCCCCC2)Cn2c(cc3occc32)C(=O)N1C1CCCCC1 (configuration not stated)	none
CCCN1C(=O)c2cc3sc(CC)cc3n2CC1(C)C(=O)NC1CCC(C)CC1 (configuration not stated)	none
Cc1cc2c(cc3n2CC(C)(C(=O)NC2CCCCCC2)N(c2ccc(C)c(C)c2)C3=O)o1 (configuration not stated)	none
COc1cc2nc(-c3cc(F)ccc3O)nc(N[C@@H]3CNC[C@H]3C(C)(C)O)c2cc1OC	none
Cc1ccc(NC(=O)CSc2nnc3n(CC(C)C)c(=O)c4ccc(C(=O)NC(C)C)cc4n23)c(C)c1	none
Cn1cc(-c2ccc(F)c(C(F)(F)F)c2)nc1C1CCN(c2ncnc3[nH]ncc23)CC1	Methyltransferases active

Screening data deposited in PubChem BioAssay by National Center for Advancing Translational Sciences (NCATS).
